Experimental data: PubChem BioAssay (NCATS)
Inconclusive results are not listed. Activity calls are given as the source filed them. Unless noted, calls follow the shape of the dose curve; as a rule, active = well fitted curve in the direction sought with a large enough effect; inconclusive = small, poorly fitted or top-dose-only effect, or another doubt; inactive = no such curve, though single readings can be large; an effect the other way counts as inactive or inconclusive.

Tests used:
[1] = target: Endonuclease 4 (Escherichia coli (strain K12)) (UniProt P0A6C1); test: Counterscreen for APE1 Inhibitors: qHTS Validation Assay for Inhibitors of Endonuclease IV (AID 1708)
Method in brief: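 Measured as reaction progress, the fluorescence gain between first and third kinetic reads after adding 50 nM TAMRA/BHQ-2 THF duplex to 2 nM enzyme preincubated 15 min with compound; 2 mM MgCl2, pH 7.5.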

[2] = qHTS for differential inhibitors of proliferation of Plasmodium falciparum line 7G8 (AID 1815);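 also: parasite growth measured after three days of incubation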; also: potency is read from the fitted curve at half-maximal effect
[3] = qHTS for differential inhibitors of proliferation of Plasmodium falciparum line GB4 (AID 1816); conditions: Potency: Plasmodium falciparum GB4 proliferation inhibition;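 also: parasite growth measured after 72 h incubation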; also: potency is read from the fitted curve at half-maximal effect
[4] = qHTS for differential inhibitors of proliferation of Plasmodium falciparum line 3D7 (AID 1876); also: potency is read from the fitted curve at half-maximal effect
[5] = qHTS for differential inhibitors of proliferation of Plasmodium falciparum line D10 (AID 1877);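 also: parasites grown with compound for 72 h before DNA staining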; also: potency is read from the fitted curve at half-maximal effect
[6] = qHTS for differential inhibitors of proliferation of Plasmodium falciparum line Dd2 (AID 1882); conditions: Potency: Plasmodium falciparum Dd2 proliferation inhibition; also: nearly all actives have a fitted effect of over 65% in size; also: potency is read from the fitted curve at half-maximal effect
Method in brief: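 RBC culture, 0.3% parasitemia / 2.5% Hct final; cpd added by pin tool in DMSO; 72 h, 37 C, 5% CO2; lysis buffer + SYBR Green I, o/n RT dark; FI 485/535; norm. to artemisinin 0.29 uM and DMSO.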

[7] = qHTS for differential inhibitors of proliferation of Plasmodium falciparum line W2 (AID 1883); conditions: Potency: Plasmodium falciparum W2 proliferation inhibition;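 also: parasites grown with compound for 72 h before lysis and staining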; also: potency is read from the fitted curve at half-maximal effect
[8] = qHTS for differential inhibitors of proliferation of Plasmodium falciparum line HB3 (AID 1886); conditions: Potency: Plasmodium falciparum HB3 proliferation inhibition;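 also: parasites grown with compound for 72 h before SYBR Green readout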; also: potency is read from the fitted curve at half-maximal effect
[9] = qHTS Assay for Identification of Small Molecule Inducers of Hypoxia Response (AID 2120; active = well fitted curve in the direction sought with a large enough effect in the signal ratio, with a control signal flat, not every such curve was filed as active; the % refers to the signal ratio)
Method in brief: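 Read-out: CCF4 FRET emission ratio 460nm/530nm (excitation 405nm), converted to %Activity, with AC50 fitted across a compound titration. ME-180 cells carried an HRE-driven beta-lactamase reporter; compound exposure 17 h, 37 degrees C.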

[10] = qHTS Assay for Modulators of Human Peripheral Myelin Protein 22 (PMP22) Expression/Activity (AID 1967; active = well fitted curve in the direction sought with a large enough effect in the signal ratio; the % refers to the signal ratio)
Method in brief: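 Mouse MSC80 Schwann line, Pmp22 promoter–CBG68 reporter, EF-alpha–CBR internal control. 24h compound exposure, 37 °C/5% CO2, DMEM + 10% FBS. Readout: corrected green/red luminescence ratio, normalized to untreated cells; concentration-response curves fitted and classified.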

Measured: Potency

NCCS
not listed: [9] | [10]
inactive: all other assays above

CCN(CC)CCNC(=O)c1ccc(N)cc1
not listed: [9] | [10]
inactive: all other assays above

O=C(O)Cc1cccc2ccccc12
inactive: [9]

COC(=O)[C@@H]1[C@H]2C[C@H]3c4[nH]c5ccccc5c4CCN3C[C@@H]2CC[C@@H]1O
inactive: [1] | [6]

O=C(O)CCc1nc(-c2ccccc2)c(-c2ccccc2)o1
inactive: [1]

CC(=O)c1ccc(S(=O)(=O)NC(=O)NC2CCCCC2)cc1
not listed: [9] | [10]
inactive: all other assays above

NC(N)=Nc1nc(CSCC/C(N)=N/S(N)(=O)=O)cs1
not listed: [9] | [10]
inactive: all other assays above

O=c1c(-c2ccc(O)cc2)coc2cc(O)ccc12
not listed: [9] | [10]
inactive: all other assays above

O=c1[nH]cnc2c1ncn2[C@H]1CC[C@@H](CO)O1
inactive: [9]

CC1(C)CCC2=C(O1)c1ccccc1C(=O)C2=O
inactive: [1]
active: [2] 3.55 µM | [3] 3.98 µM | [4] 10 µM | [5] 11.2 µM | [6] 12.6 µM | [7] 7.08 µM | [8] 12.6 µM

O=c1cc(-c2ccc(O)cc2)oc2cc(O)cc(O)c12
inactive: [6]
active: [2] 11.2 µM | [3] 14.1 µM | [4] 12.6 µM | [7] 10 µM | [8] 11.2 µM

CCN1CCC[C@H]1CNC(=O)c1cc(S(N)(=O)=O)ccc1OC
not listed: [9] | [10]
inactive: all other assays above

CCCNC(=O)NS(=O)(=O)c1ccc(Cl)cc1
not listed: [10]
inactive: all other assays above

CCCCC1C(=O)N(c2ccccc2)N(c2ccccc2)C1=O
active: [3] 14.1 µM | [4] 11.2 µM | [7] 11.2 µM
inactive: [1] | [9]

CN(C)CCC(c1ccccc1)c1ccccn1 (centres undefined)
inactive: [1] | [4] | [5] | [8]
active: [3] 5.62 µM | [7] 3.55 µM

CCN(CC)C(=O)c1ccc(O)c(OC)c1
not listed: [9] | [10]
inactive: all other assays above

C[N+](C)(C)CCCCCC[N+](C)(C)C
not listed: [9] | [10]
inactive: all other assays above

CC(=O)N[C@@H](CS)C(=O)O
not listed: [9] | [10]
inactive: all other assays above

CCN(CC)CCOC(=O)c1ccc(N)cc1
inactive: [2] | [3] | [4] | [5] | [6] | [8]

O=C(O)c1cc(O)c2c(c1)C(=O)c1cccc(O)c1C2=O
inactive: [9]

O=C1NCC2(CCN(CCc3ccccc3)CC2)O1
inactive: [2] | [4] | [5] | [6] | [8] | [10]

COc1ccccc1N1CCN(CCCNc2cc(=O)n(C)c(=O)n2C)CC1
active: [4] 10 µM | [7] 10 µM
inactive: [1] | [2] | [6]

COc1cccc(-c2cc(=O)c3ccccc3o2)c1N
active: [7] 12.6 µM
inactive: [1] | [6]

CC/C(=C(\c1ccccc1)c1ccc(OCCN(C)C)cc1)c1ccccc1
active: [2] 8.91 µM | [3] 12.6 µM | [4] 11.2 µM | [5] 11.2 µM | [6] 11.2 µM | [7] 7.94 µM | [8] 11.2 µM

CC(=O)CCCCn1c(=O)c2c(ncn2C)n(C)c1=O
not listed: [1] | [9] | [10]
inactive: all other assays above

CC1=C(/C=C/C(C)=C/C=C/C(C)=C/C(=O)Nc2ccc(O)cc2)C(C)(C)CCC1
inactive: [1]
active: [2] 3.55 µM | [3] 6.31 µM | [4] 11.2 µM | [5] 12.6 µM | [6] 11.2 µM | [7] 3.98 µM | [8] 12.6 µM

Cc1cccc(C)c1OCC(C)N (centres undefined)
active: [2] 12.6 µM | [3] 12.6 µM | [7] 7.94 µM
inactive: [1] | [4] | [5] | [8]

Clc1ccc(Cn2c(CN3CCCC3)nc3ccccc32)cc1
active: [2] 7.08 µM | [3] 10 µM | [4] 11.2 µM | [7] 5.62 µM | [8] 11.2 µM
inactive: [1]

O=C1NC(=O)C(c2ccccc2)(c2ccccc2)N1
not listed: [1] | [9] | [10]
inactive: all other assays above
